# Assay results published in PubChem BioAssay (NCATS).
# Where “and” joins values, the source holds several entries; their conditions need not be identical. Equal values may be shown once. Results filed as inconclusive are left out. A number with no mark means an inactive call. Calls of active or inactive are those of the source. Unless noted, calls come from the whole dose curve; as a rule, active = well fitted curve in the direction sought with a large enough effect; inconclusive = small, poorly fitted or top-dose-only effect, or another doubt; inactive = no such curve, though single readings can be large; an effect the other way counts as inactive or inconclusive.
# How the values were obtained:
# [1] = qHTS Assay for Identification of Small Molecule Agonists for Hypoxia Response Element Signaling Pathway (AID 914; active = well fitted activation curve with a large enough effect in the signal ratio, with a control signal flat, not every such curve was filed as active; the % refers to the signal ratio; note: % of control where 0% means no effect); conditions: ME-180 (cervical carcinoma) HRE-bla reporter, beta-lactamase ratio, CoCl2, 17 h; hits give high values
# In short: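 Reporter activity (beta-lactamase, CCF4 460nm/530nm ratio) in HRE-bla ME-180 cells is recorded after 17 h compound exposure with EC50 CoCl2 at 37 degrees Celsius. AC50 values come from titration data.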
# [2] = molecular target: Cytochrome P450 2C19 (Homo sapiens) (UniProt P33261); test: qHTS Assay for Inhibitors and Substrates of Cytochrome P450 2C19 (AID 899); conditions: recombinant CYP2C19, luciferin-H EGE luminescence; series mostly up to 11.4 µM; note: nearly all actives have a fitted effect of over 60% in size; note: potency is the fitted concentration of half-maximal effect
# In short: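 Luminescence readout of luciferin formed from 10uM Luciferin-H EGE (KM level) by 5 nM CYP2C19 in 50mM KPO4. 60 min NADPH-driven reaction at 37C after 10 min compound preincubation; data scaled to 57uM ketoconazole inhibition.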
# [3] = qHTS Assay for Identification of Small Molecule Antagonists for Thrombopoietin (TPO) Signaling Pathway (AID 918); conditions: TPO-dependent cell signaling reporter, antagonist mode; note: potency is the fitted concentration of half-maximal effect; nearly all actives have a fitted effect of over 60% in size
# In short: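 Ba/F3 (murine, hTPO-R, GPIIb-luc reporter); overnight IL-3 withdrawal; cpd + TPO 26 pM final (EC50); 24 h 37 C/5% CO2; Steadylite luminescence after 10 min RT.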
# [4] = molecular target: Cytochrome P450 2C9 (Homo sapiens) (UniProt P11712); test: qHTS Assay for Inhibitors and Substrates of Cytochrome P450 2C9 (AID 883); conditions: recombinant CYP2C9, luciferin-H luminescence, 60 min; series mostly up to 57.1 µM; note: nearly all actives have a fitted effect of over 60% in size; note: potency is the fitted concentration of half-maximal effect; for activity change, negative = inhibition: % is set by controls: 0 for no effect and ±100 for the full control effect
# In short: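 Luminescent read-out of deoxyluciferin hydroxylation, normalized to 57uM sulphaphenazole (AC100). Reaction: 10nM enzyme, 100uM Luciferin-H (equal to KM), 25mM KPO4, 10 min compound preincubation, then 60 min with NADPH regeneration, both at 37C.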
# [5] = molecular target: Cytochrome P450 2D6 (Homo sapiens) (UniProt P10635); test: qHTS Assay for Inhibitors and Substrates of Cytochrome P450 2D6 (AID 891); conditions: recombinant CYP2D6, luciferin-ME EGE luminescence; series mostly up to 11.4 µM; note: nearly all actives have a fitted effect of over 60% in size; note: potency is the fitted concentration of half-maximal effect;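 for activity change, negative = inhibition: luciferin methyl ether substrate demethylated by CYP2D6 with NADPH regeneration; % is set by controls: 0 for no effect and ±100 for the full control effect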
# In short: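 Human CYP2D6 (5 nM) with 30 uM Luciferin-ME EGE (at Km) in 100 mM KPO4, compound preincubated 10 min, then NADPH regeneration system for 60 min at room temperature. Luciferin read by luminescence; normalized to 1.43 uM quinidine.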
# [6] = molecular target: Bile acid receptor (Homo sapiens) (UniProt Q96RI1); test: qHTS assay for small molecule agonists of farnesoid X receptor signaling (AID 588527; calls by dose curve;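 note: 0% = vehicle basal and 100% = reference agonist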); conditions: HEK293T FXR-UAS-bla, beta-lactamase ratio, 16 h; hits give high values
# In short: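 FXR-UAS-bla HEK293T cells (10% dialyzed FBS) preincubated 5-7 h at 37 C, then compounds at up to 92 uM for 16 h at 37 C. CCF4 beta-lactamase read-out after 2 h RT. Normalized to chenodeoxycholic acid (100 uM) and DMSO; Hill fit gave EC50 and efficacy.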
# [7] = molecular target: Androgen receptor (Homo sapiens) (UniProt P10275); test: qHTS assay for small molecule agonists of androgen receptor signaling (AID 588515; active = well fitted curve in the direction sought with a large enough effect in the signal ratio, with a control signal flat; the % refers to the signal ratio; note: % is set by controls: 0 for no effect and ±100 for the full control effect); conditions: AR-UAS-bla HEK293, beta-lactamase ratio, agonist 16 h; hits give high values
# In short: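 EC50 and efficacy came from Hill fits of titrations (up to 92 uM) normalized to 30 nM R1881 as 100% and DMSO as 0%. Compound exposure was 16 h at 37 C on AR-UAS-bla HEK293 cells, with a 405/460/530 nm CCF4 fluorescence read.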
# [8] = molecular target: Androgen receptor (Homo sapiens) (UniProt P10275); test: qHTS assay for small molecule antagonists of androgen receptor signaling (AID 588516; active = well fitted curve in the direction sought with a large enough effect in the signal ratio, with a control signal flat, not every such curve was filed as active; the % refers to the signal ratio; note: % is set by controls: 0 for no effect and ±100 for the full control effect); conditions: AR-UAS-bla HEK293, beta-lactamase ratio, antagonist mode, 16 h; series mostly up to 76.8 µM
# In short: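 HEK293 AR-UAS-bla cells, 10% dialyzed FBS medium; cpd titration + R1881 10 nM final, 16 h 37 C; CCF4 2 h RT; FRET ratio; IC50/efficacy via Hill fit.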
# Androgen receptor (Homo sapiens), sequence (P10275 whole entry, looked up): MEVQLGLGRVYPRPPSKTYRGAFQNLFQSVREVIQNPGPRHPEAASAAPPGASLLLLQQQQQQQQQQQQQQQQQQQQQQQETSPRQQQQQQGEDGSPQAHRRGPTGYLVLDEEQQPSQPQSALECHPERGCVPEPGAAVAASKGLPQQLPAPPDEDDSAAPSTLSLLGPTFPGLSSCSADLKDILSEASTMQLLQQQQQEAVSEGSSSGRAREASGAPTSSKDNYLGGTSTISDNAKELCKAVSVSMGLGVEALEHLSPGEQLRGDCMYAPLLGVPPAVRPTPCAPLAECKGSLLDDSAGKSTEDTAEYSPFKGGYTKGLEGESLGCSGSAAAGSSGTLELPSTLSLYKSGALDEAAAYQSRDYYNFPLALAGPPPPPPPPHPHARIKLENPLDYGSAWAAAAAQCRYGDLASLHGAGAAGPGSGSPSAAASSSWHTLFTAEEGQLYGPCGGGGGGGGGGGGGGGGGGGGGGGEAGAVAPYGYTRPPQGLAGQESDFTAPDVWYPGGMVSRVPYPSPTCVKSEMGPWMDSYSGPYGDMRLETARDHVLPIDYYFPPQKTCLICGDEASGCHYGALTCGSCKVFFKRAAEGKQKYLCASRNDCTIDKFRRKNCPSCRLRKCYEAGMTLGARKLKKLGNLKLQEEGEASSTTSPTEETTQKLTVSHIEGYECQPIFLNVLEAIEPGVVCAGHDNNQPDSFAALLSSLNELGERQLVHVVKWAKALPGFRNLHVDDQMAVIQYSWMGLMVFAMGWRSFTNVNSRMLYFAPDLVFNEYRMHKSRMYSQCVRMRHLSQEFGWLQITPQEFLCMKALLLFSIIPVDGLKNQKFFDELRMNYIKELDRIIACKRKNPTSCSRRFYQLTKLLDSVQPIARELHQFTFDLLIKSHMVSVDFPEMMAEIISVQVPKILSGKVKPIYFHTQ
# Cytochrome P450 2D6 (Homo sapiens), sequence (P10635 whole entry, looked up): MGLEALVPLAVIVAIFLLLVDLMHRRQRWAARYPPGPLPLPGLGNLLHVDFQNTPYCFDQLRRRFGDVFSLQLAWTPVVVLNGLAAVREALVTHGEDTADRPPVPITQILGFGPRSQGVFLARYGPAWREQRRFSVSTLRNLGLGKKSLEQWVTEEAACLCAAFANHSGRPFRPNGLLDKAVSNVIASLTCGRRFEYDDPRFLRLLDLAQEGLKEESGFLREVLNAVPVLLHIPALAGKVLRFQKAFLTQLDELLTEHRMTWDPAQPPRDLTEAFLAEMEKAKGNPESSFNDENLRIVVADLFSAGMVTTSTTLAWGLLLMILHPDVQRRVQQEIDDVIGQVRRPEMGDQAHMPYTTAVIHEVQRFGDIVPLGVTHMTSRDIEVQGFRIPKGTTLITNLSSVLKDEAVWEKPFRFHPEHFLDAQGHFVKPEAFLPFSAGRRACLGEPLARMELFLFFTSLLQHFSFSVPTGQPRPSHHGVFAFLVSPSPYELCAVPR
# Bile acid receptor (Homo sapiens), sequence (Q96RI1 whole entry, looked up): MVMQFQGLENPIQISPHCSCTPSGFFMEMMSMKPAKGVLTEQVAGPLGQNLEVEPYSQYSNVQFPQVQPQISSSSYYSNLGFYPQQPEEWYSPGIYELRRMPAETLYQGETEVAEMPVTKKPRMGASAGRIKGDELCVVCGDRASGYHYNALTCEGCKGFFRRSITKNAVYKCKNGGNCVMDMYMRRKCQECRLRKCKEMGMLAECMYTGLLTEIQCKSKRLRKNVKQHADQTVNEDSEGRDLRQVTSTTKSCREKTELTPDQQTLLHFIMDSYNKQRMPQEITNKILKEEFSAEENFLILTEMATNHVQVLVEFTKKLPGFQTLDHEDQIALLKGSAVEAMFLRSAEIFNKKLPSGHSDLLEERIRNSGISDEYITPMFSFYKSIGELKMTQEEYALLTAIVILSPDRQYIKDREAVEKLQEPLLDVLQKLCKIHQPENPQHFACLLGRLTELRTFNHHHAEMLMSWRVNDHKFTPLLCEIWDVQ
# Cytochrome P450 2C19 (Homo sapiens), sequence (P33261 whole entry, looked up): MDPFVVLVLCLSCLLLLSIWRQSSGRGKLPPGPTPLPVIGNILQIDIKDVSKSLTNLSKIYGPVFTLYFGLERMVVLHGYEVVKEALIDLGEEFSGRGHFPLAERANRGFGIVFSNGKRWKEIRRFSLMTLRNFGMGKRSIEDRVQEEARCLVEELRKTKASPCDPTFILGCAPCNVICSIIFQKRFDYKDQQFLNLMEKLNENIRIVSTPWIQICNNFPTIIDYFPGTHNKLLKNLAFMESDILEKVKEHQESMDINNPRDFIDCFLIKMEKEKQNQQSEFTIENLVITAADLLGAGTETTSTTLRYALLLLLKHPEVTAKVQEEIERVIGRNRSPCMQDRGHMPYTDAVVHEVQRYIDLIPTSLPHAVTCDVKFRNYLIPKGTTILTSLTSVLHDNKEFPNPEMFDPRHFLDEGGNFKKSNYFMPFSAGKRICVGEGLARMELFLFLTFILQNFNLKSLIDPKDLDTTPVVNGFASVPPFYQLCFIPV
# Cytochrome P450 2C9 (Homo sapiens), sequence (P11712 whole entry, looked up): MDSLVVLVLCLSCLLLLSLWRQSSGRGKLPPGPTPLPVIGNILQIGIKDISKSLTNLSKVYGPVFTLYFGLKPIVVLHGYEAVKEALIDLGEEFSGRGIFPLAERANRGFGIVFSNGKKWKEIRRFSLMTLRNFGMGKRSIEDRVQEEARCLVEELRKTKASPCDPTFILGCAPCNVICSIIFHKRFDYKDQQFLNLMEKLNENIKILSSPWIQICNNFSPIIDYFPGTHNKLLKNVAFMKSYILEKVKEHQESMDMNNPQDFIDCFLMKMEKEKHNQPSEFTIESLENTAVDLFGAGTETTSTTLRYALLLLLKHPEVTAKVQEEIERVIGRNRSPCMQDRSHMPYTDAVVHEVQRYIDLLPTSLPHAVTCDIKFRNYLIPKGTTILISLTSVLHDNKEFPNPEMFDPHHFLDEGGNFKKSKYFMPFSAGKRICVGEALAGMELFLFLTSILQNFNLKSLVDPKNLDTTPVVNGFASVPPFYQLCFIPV
structure (smiles),measurement,setting,value
COc1cc(C[C@H](C)N)c(OC)cc1I,activation,[1],2.02% and -7.45%
CCn1cnc2c(Nc3cccc(Cl)c3)nc(N[C@@H]3CCCC[C@H]3N)nc21,Potency,[2],inactive
same,Potency,[3],2.51 µM (active)
CC(C)[C@@]1(NC(=O)[C@H]2C[C@H]3c4cccc5[nH]cc(c45)C[C@@H]3N(C)C2)O[C@]2(O)[C@H]3CCCN3C(=O)[C@H](Cc3ccccc3)N2C1=O,Potency,[4],2.51 µM (active)
same,Potency,[2],6.31 µM (active)
COc1ccc2c(c1)[C@]13CCCC[C@@H]1[C@H](C2)NCC3,Potency,[5],6.31 µM (active)
COc1ccc2c3c1O[C@@H]1C(=O)CC[C@@]4(O)[C@@H](C2)N(CC2CC2)CC[C@]314,Potency,[5],5.01 µM (active)
O=C(Nc1cc[c]([Sb](=[O])([OH])[OH])cc1)c1ccccc1,"activity change, negative = inhibition",[4],2.5% [at 11.4 µM]
same,Potency,[5],inactive
same,Potency,[2],inactive
N[C@H](Cn1cc(I)c(=O)[nH]c1=O)C(=O)O,Potency,[4],inactive
same,Potency,[5],inactive
same,Potency,[2],inactive
CCNC(=O)[C@@H]1O[C@@H](n2cnc3c(N)ncnc32)[C@@H](O)[C@H]1O,Potency,[2],inactive
CC(C)[C@@]1(NC(=O)[C@@H]2C=C3c4cccc5[nH]cc(c45)C[C@@H]3N(C)C2)O[C@]2(O)[C@H]3CCCN3C(=O)[C@H](Cc3ccccc3)N2C1=O,Potency,[5],inactive
same,Potency,[2],inactive
N[C@H](Cn1ccc(=O)[nH]c1=O)C(=O)O,Potency,[5],3.98 µM (active)
same,activation,[1],10.5%
CC(=O)[C@@H]1CC[C@H]2[C@H]3CC[C@H]4C[C@@H](O)CC[C@]4(C)[C@@H]3CC[C@]12C,Potency,[4],2 µM (active)
CN1C[C@@H](CS(=O)(=O)N(C)C)C[C@H]2c3cccc4c3c(cn4C)C[C@@H]21,Potency,[5],3.98 µM (active)
NC(=O)CN1C[C@@H](O)CC1=O,activation,[1],9.85%
N[C@H](Cn1oc(=O)[nH]c1=O)C(=O)O,Potency,[4],inactive
same,Potency,[5],inactive
same,Potency,[2],inactive
C[Se]C[C@@H](N)C(=O)O,Potency,[2],inactive
Nc1ccc(Cc2ccc(N)cc2)cc1,activation,[6],-2.78% and 3.63%
N#CC(Cl)(Cl)Cl,activation,[7],-3.49%
same,outcome,[8],inactive
BrCC(Br)C1CCC(Br)C(Br)C1 (configuration not stated),activation,[7],1.31%
same,outcome,[8],inactive
O=[N+]([O-])/C=C/c1ccccc1,activation,[6],2.07%
O=NN1CCCCC1,activation,[7],6.11%
same,outcome,[8],inactive
CC(C)(COCC1CO1)COCC1CO1 (configuration not stated),activation,[6],1.49%
CCC(Cl)[N+](=O)[O-] (configuration not stated),activation,[6],-1.12%
Oc1ccc(Cl)c(Cl)c1Cl,activation,[6],0.826%
N#CCCC#N,activation,[6],-0.443%
